# Reference: PubChem BioAssay
# The source made the active and inactive calls. Unless noted, the rule behind the calls is not given here.
# Tests used:
# [1] = test system: Wnt5a (protein binding on small-molecule microarray); experiment: small molecules binding Wnt5a protein – biophysical, small-molecule microarray, 635/667 nm fluorescence, primary screen (AID 1142); details: 635 nm fluorescence, higher = more signal;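 note: fluorescence read at 667 nm with signal to noise per printed feature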
# [2] = ATP-based viability of Huh7 replicon cells – cell-based, CellTiter-Glo luminescence, basal, 48 h, cytotoxicity control for HCV replication inhibitor project, primary screen (AID 1143); details: higher = more signal, called active from +8 up or from −8 down;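 note: Huh7 hepatoma cells carrying a hepatitis C replication reporter with no stimulus; test concentration not given here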
# [3] = Pseudomonas biofilm growth suppression – PAO1 strain, BacTiter-Glo luminescence, LB-PBS, primary screen (AID 1144); details: P. aeruginosa PAO1 biofilm, 12 h, higher = more signal
# [4] = basal CRE-LacZ reporter activity in PC12 – cell-based, unstimulated, primary screen (AID 1145); details: no forskolin, luminescence, 4.5 h, higher = more signal, called active from +8 up or from −8 down
# [5] = forskolin-driven CRE-LacZ activity in PC12 – cell-based, CRE-LacZ reporter, forskolin-stimulated, primary screen (AID 1146); details: luminescence, 4.5 h, higher = more signal, called active from +8 up or from −8 down;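 note: PC12 cells with 6xCRE LacZ reporter stimulated by forskolin 10 µM; beta-galactosidase reporter signal reflecting CREB driven transcription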
# [6] = target: Streptavidin (Streptomyces avidinii) (UniProt P22629); experiment: compounds binding control protein streptavidin – biophysical, small-molecule microarray, 635/667 nm fluorescence, artefact control for SMM compound annotation, primary screen (AID 1147); details: higher = more signal;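 note: signal reflects streptavidin binding to arrayed compounds as a control protein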
# Chain of Streptavidin (Streptomyces avidinii) (P22629 whole entry, looked up): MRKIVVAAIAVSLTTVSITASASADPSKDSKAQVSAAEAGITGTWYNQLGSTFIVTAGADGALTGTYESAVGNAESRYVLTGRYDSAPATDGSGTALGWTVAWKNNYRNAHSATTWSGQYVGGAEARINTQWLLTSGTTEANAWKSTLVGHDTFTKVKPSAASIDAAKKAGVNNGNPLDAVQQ
# [7] = probe aInhba binding on compound microarray – biochemical, small-molecule microarray, 635/667 nm fluorescence, primary screen (AID 1148); details: higher = more signal;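 note: score merges 667nm spot fluorescence with signal-to-noise for antibody binding to printed compounds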
# Torsin-1A (Homo sapiens) [8] = target: Torsin-1A (Homo sapiens) (UniProt O14656); experiment: TOR1A wild-type binding on microarray – cell lysate, small-molecule microarray, lysate, 635/667 nm, primary screen (AID 1149); details: COS7 hTOR1A-WT lysate, 635 nm fluorescence, higher = more signal
# Chain of Torsin-1A (Homo sapiens) (O14656 whole entry, looked up): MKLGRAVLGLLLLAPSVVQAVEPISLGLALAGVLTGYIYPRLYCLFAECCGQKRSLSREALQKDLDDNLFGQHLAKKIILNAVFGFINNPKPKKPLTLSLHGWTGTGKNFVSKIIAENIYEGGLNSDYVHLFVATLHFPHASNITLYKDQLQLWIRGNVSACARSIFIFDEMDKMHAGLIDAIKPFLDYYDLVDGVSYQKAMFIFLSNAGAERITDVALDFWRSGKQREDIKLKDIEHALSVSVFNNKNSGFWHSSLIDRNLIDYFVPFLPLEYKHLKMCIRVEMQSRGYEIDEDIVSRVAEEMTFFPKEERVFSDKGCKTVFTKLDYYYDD
# Torsin-1A (Homo sapiens) [9] = target: Torsin-1A (Homo sapiens) (UniProt O14656); experiment: torsin A mutant lysate binding on microarrays – cell lysate, small-molecule microarray, COS7 lysate, 635/667 nm fluorescence, primary screen (AID 1150); details: COS7 hTOR1A mutant lysate, 635 nm fluorescence, higher = more signal;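 note: score pools 667 nm emission and signal to noise measuring lysate protein binding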
# [10] = test system: Sonic hedgehog protein (Shh); experiment: Sonic hedgehog microarray binding compounds – biochemical, small-molecule microarray, 635/667 nm fluorescence, primary screen (AID 1151); details: 635 nm fluorescence, higher = more signal;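 note: Shh protein binding to compounds spotted on small-molecule microarray slides; score combines spot fluorescence intensity with signal-to-noise across triplicate slides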
Structure (SMILES),composite z-score [1],z-score [2],z-score [3],z-score [4],z-score [5],composite z-score [6],composite z-score [7],composite z-score (Torsin-1A (Homo sapiens) [8]),composite z-score (Torsin-1A (Homo sapiens) [9]),composite z-score [10]
CCCC[C@@H]1C[C@H]1[C@@H](NC(=O)C(C)(C)C)c1ccc(C(F)(F)F)cc1,-0.96,-4.27 (inactive),0.0317 (inactive),0.201 (inactive),1.44 (inactive),0.0267,-0.0405,-0.49,-0.869,-1.7
O=C1O[C@H](c2ccccc2)[C@H](c2ccccc2)N2[C@H]1[C@@H](C(=O)N1CCCCCCC1)[C@]1(C(=O)Nc3ccc(C#CC4=CCCCC4)cc31)[C@H]2c1ccc(OCCO)cc1,1.79,-5.63 (inactive),-0.761 (inactive),0.182 (inactive),-0.617 (inactive),3.17,2.23,1.5,1.88,1.59
COc1ccccc1CN1C(=O)c2ccccc2[C@@H](C(=O)NC2CC2)[C@@H]1c1ccc(CO)cc1,0.845,-0.132 (inactive),0.217 (inactive),-0.709 (inactive),-1.03 (inactive),0.53,0.297,0.848,0.385,1.8
[N-]=[N+]=Nc1ccccc1[C@H]1OC(c2ccc(OCCCO)cc2)=N[C@@]1(CCS(=O)(=O)c1ccccc1)C(=O)NCC(O)CO (stereo not given in full),0.751,-1.46 (inactive),0.732 (inactive),0.848 (inactive),-0.249 (inactive),1.29,0.15,1.26,0.774,-1.02
O=C1OCCC/C=C\[C@H]2OC34C=CCN(Cc5ccccc5)C(=O)[C@H]3N(CCCO)C(=O)[C@@H]4C12 (stereo not given in full),-0.597,-0.639 (inactive),2.87 (inactive),0.593 (inactive),-0.59 (inactive),-1.1,-0.176,-1.14,-2.13,-0.85
[N-]=[N+]=Nc1ccccc1[C@@H]1OC(c2ccc(OCCCO)cc2)=N[C@]1(Cc1ccccc1)C(=O)N1CCOCC1,0.546,-3.97 (inactive),0.617 (inactive),1.56 (inactive),-1.42 (inactive),1.35,0.0658,0.311,0.58,-0.3
CC(C)C[C@@H]1NC(=O)[C@@H]2C[C@H](C(=O)O)[C@H](c3cccc(OCCO)c3)N2C1=O,0.64,-1.07 (inactive),0.133 (inactive),0.826 (inactive),1.41 (inactive),-0.811,-0.209,0.198,1.09,0.188
[N-]=[N+]=Nc1ccccc1[C@H]1OC(c2ccc(OCCCO)cc2)=N[C@@]1(CCS(=O)(=O)c1ccccc1)C(N)=O,0.79,-1.26 (inactive),-0.563 (inactive),0.96 (inactive),-1.12 (inactive),0.751,0.668,0.875,0.356,0.176
COCCOC(=O)N1C(=O)[C@@]2(c3ccccc31)[C@H](c1ccccc1OCCO)N1[C@H](c3ccccc3)[C@H](c3ccccc3)OC(=O)[C@H]1[C@@H]2C(=O)N1CCN(c2ncccn2)CC1,-0.0525,-2.08 (inactive),0.235 (inactive),-0.0688 (inactive),3.84 (inactive),0.498,-0.0102,0.447,0.489,1.34
C=CCC(OC(C)=O)[C@@H]1[C@@H](N(Cc2ccc(-c3ccccc3)cc2)C(=O)Cc2ccc(OC)cc2)c2cc(OCCCO)ccc2N1C(=O)Cc1ccc2ccccc2c1 (stereo not given in full),-0.263,-1.45 (inactive),0.294 (inactive),0.745 (inactive),0.358 (inactive),0.192,-0.0221,-0.921,0.616,0.412
C=CCNC(=O)[C@H]1[C@@H]2C(=O)O[C@@H](c3ccccc3)[C@@H](c3ccccc3)N2[C@@H](c2ccccc2OCCO)[C@]12C(=O)Nc1ccc(C#CCCO)cc12,0.805,-3.21 (inactive),0.481 (inactive),-0.141 (inactive),4.71 (inactive),-0.378,-0.0944,-0.897,-0.202,-0.322
CC(C)N1C(=O)[C@@]2(Cc3ccccc31)c1ccccc1C(=O)N(Cc1ccccc1Cl)[C@H]2c1ccc(CO)cc1,-0.515,-2.27 (inactive),-1.68 (inactive),0.389 (inactive),-0.389 (inactive),-0.136,-0.29,-1.47,-0.848,-1.25
O=C1c2ccccc2[C@](Cc2ccccc2I)(C(=O)NCC(F)(F)F)[C@H](c2ccc(CO)cc2)N1Cc1ccccc1Cl,0.0919,-0.703 (inactive),-1.28 (inactive),0.506 (inactive),0.779 (inactive),0.742,0.216,-0.14,0.34,1.37
COc1ccc(C#Cc2ccc3c(c2)[C@]2(C(=O)N3)[C@H](c3ccccc3OCCO)N3[C@H](c4ccccc4)[C@H](c4ccccc4)OC(=O)[C@H]3[C@@H]2C(=O)Nc2nc3ccccc3s2)cc1,0.469,-1.62 (inactive),-0.726 (inactive),-1.28 (inactive),-1.38 (inactive),1.09,1.06,0.0821,0.479,1.52
CCOC(=O)C[C@H]1[C@H](OC(=O)c2ccc(C(=O)c3ccccc3)cc2)[C@@H](NC(=O)c2ccc3ccccc3n2)c2cc(OCCCO)ccc2N1C(=O)c1ccccc1,0.369,-0.0142 (inactive),0.0839 (inactive),0.498 (inactive),0.0154 (inactive),0.616,0.0561,0.484,0.605,1.2
O=C1C[C@@](C(=O)NC2CC2)(c2ccc([N+](=O)[O-])cc2)[C@@H](c2ccc(CO)cc2I)N1C1CCCCC1,0.693,-3.54 (inactive),-0.691 (inactive),0.495 (inactive),0.714 (inactive),1.38,0.0785,0.207,0.461,2.09
CCCC[C@@H]1C[C@H]1[C@@H](NC(=O)c1ccco1)c1ccccc1C(F)(F)F,0.667,-0.547 (inactive),0.431 (inactive),0.773 (inactive),1.3 (inactive),1.42,2.01,0.408,-0.0311,0.0509
C[N+](C)(C)CCCCCCNC(=O)[C@@H]1C[C@@H]2C(=O)N[C@@H](Cc3ccccc3)C(=O)N2[C@@H]1c1cccc(OCCO)c1,0.122,-0.428 (inactive),-0.573 (inactive),-1.22 (inactive),-1.04 (inactive),0.0123,-0.0918,0.787,1.51,1.92
O=C1C2C=CC(C(O)c3cccc4ccccc34)N(Nc3ccccc3F)C2C(=O)N1c1ccccc1 (stereo not given),0.115,-0.586 (inactive),-0.732 (inactive),-0.62 (inactive),0.276 (inactive),1.66,0.103,1.44,0.993,-0.458
[N-]=[N+]=NCc1ccccc1[C@@H]1OC(c2ccc(OCCCO)cc2)=N[C@]1(Cc1ccccc1)C(=O)NCC(O)CO (stereo not given in full),0.334,-1.58 (inactive),0.0756 (inactive),1.27 (inactive),-0.757 (inactive),0.255,0.84,0.281,0.294,-0.492
CN1C(=O)C2C=CC(C(O)c3ccc([N+](=O)[O-])cc3)N(N3CCCCC3)C2C1=O (stereo not given),0.466,0.576 (inactive),-0.711 (inactive),1.01 (inactive),0.316 (inactive),0.901,0.464,0.319,0.603,-0.041
COCCOC(=O)N1C(=O)[C@@]2(c3cc(C#CCCO)ccc31)[C@H](C(N)=O)[C@H]1C(=O)O[C@H](c3ccccc3)[C@H](c3ccccc3)N1[C@@H]2c1ccc(O)cc1,0.186,0.505 (inactive),0.676 (inactive),-0.602 (inactive),-0.702 (inactive),-0.36,-0.163,-0.192,-0.176,-0.412
COc1cc2c(cc1OC)CN(C(=O)[C@H]1[C@@H]3C(=O)O[C@@H](c4ccccc4)[C@@H](c4ccccc4)N3[C@@H](c3ccc(O)cc3)[C@]13C(=O)Nc1ccccc13)CC2,0.0185,-1.57 (inactive),-0.219 (inactive),0.358 (inactive),0.282 (inactive),-0.805,0.417,0.191,1.36,0.931
O=C1NC(=O)C2C1C=CC(C(O)c1cccs1)N2Nc1ccc(Cl)cc1Cl (stereo not given),-0.0653,0.0581 (inactive),-0.24 (inactive),-0.136 (inactive),-0.109 (inactive),-0.695,-0.118,0.352,0.112,-0.0963
CCCCCN1CC=CC23O[C@@H]4/C=C\CCC(C)OC(=O)C4[C@H]2C(=O)N(C(C)CO)[C@@H]3C1=O (stereo not given in full),-0.105,0.28 (inactive),-0.818 (inactive),-1.17 (inactive),-0.672 (inactive),-0.659,-0.0933,-1.11,-0.742,1.09
C=CCC(OC(C)=O)[C@@H]1[C@@H](N(Cc2ccc(-c3ccccc3)cc2)C(=O)c2ccc(-c3ccccc3)cc2)c2cc(OCCCO)ccc2N1C(=O)Cc1ccc2ccccc2c1 (stereo not given in full),0.102,0.315 (inactive),-0.0138 (inactive),0.208 (inactive),0.411 (inactive),0.497,0.0051,-0.395,0.42,0.523
CCCC#C[Si](O[C@H](CC)c1cn(Cc2cccc(Cl)c2)nn1)(C(C)C)C(C)C,0.227,-1 (inactive),-0.618 (inactive),-0.505 (inactive),-0.558 (inactive),0.379,0.192,0.882,0.244,0.773
CN1C(=O)C2C=CC(C(O)c3ccccc3)N(N(c3ccccc3)c3ccccc3)C2C1=O (stereo not given),-0.117,0.653 (inactive),0.808 (inactive),-0.712 (inactive),0.635 (inactive),0.39,0.0051,-0.351,-0.398,0.522
